# Screening results: PubChem, The Scripps Research Institute Molecular Screening Center
# A selection: hits, their analogues and other compounds. The true share with any hit is near 2.1%.
# NOTCH agonist: agonists of NOTCH signaling | NOTCH signaling luciferase reporter cells, luminescence | activation, % at 2.5 µM | 15,000 compounds, 0.4% hits | AID 434982, 2010; in the data active means activation above about 2.2%
# PME-1 Maybridge: inhibitors of human PME-1 in Maybridge library. inhibition, % at 9 µM. 16,000 compounds, 0.5% hits. AID 2291, 2010. recombinant PME-1, FP-Rh probe fluorescence polarization. Protein phosphatase methylesterase 1 (Homo sapiens), Q9Y570; in the data active means inhibition above about 30%
# Nox1 inh: inhibitors of human NADPH oxidase 1 (Nox1); Q9Y5S8; HT29 cells, luminol chemiluminescence ROS; inhibition, % at 6.7 µM; 16,000 compounds, 0.81% hits; AID 1792, 2009
# Target sequence (Q9Y5S8 whole entry, looked up): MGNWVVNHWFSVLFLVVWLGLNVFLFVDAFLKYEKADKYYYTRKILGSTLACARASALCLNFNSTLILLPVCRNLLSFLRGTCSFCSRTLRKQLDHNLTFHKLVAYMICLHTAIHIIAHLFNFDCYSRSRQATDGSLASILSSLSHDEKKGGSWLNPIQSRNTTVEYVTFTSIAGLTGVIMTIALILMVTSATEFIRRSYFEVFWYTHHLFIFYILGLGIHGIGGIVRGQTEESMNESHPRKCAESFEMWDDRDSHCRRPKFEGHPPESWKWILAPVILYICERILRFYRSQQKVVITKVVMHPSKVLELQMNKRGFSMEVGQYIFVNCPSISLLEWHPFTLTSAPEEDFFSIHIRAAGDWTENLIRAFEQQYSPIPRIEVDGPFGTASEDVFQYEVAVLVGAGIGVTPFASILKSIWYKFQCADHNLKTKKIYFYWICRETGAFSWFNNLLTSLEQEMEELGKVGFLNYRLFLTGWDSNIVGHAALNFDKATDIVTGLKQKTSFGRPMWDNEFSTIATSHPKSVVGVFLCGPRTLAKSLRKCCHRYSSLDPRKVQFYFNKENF
# Luminol counter: counter-screen for Nox1 inhibitors: inhibitors of luminol chemiluminescence; HRP/luminol/H2O2 chemiluminescence counterscreen; inhibition, % at 6.7 µM; 16,000 compounds, 0.4% hits; further: reference of the scale not given here
# The depositor's hits bear a star; / = not tested or not shown. Unless noted, no stated cut-off is given here; in the data, active means inhibition above about 75%; inactive means the rest.
SMILES,NOTCH agonist,PME-1 Maybridge,Nox1 inh,Luminol counter
CC(C)(CC(=O)O)CC(=O)Nc1cc(Cl)ccc1Cl,-0.1,2.6,19.2,-5.8
COc1cc2c(cc1OC)CN(C(=O)c1cc(C(C)(C)C)nn1C)CC2,-0.1,3.6,-12.1,-4.3
FC(F)(F)c1ccc(-c2noc(-c3ccno3)n2)nc1,0.2,3.7,-11.4,-5.0
Cc1sc(-c2ccccc2)nc1CC(=O)NNC(=O)c1cccc(OC(F)(F)F)c1,2.5*,-4.8,-46.8,4.0
Cc1ccc2c(c1)CCCN2C(=O)CC(=O)N1CCCc2cc(C)ccc21,0.2,7.7,-6.1,77.5*
NC(=O)c1cccc(CSCc2csc3ccccc23)c1,-0.4,0.9,-14.1,-2.9
COC(=O)c1sccc1NNC(=O)CC#N,0.1,3.0,87.2*,14.7
O=c1[nH][nH]c2cccc(F)c12,-1.0,-1.5,79.3*,10.5
NC(=O)c1cc2c(c([N+](=O)[O-])c1)-c1c(cc(C(N)=O)cc1[N+](=O)[O-])C2=O,-0.1,37.8*,-27.6,-2.1
O=C(O)CSCC(=O)NCc1ccc(-c2cccs2)s1,-0.8,0.5,-50.7,1.8
CC(=O)Oc1ccc2ccccc2c1-c1c(OC(C)=O)ccc2ccccc12,0.3,8.4,3.4,-3.5
C1=C(c2ccccc2)C2CC=C(c3ccccc3)C2C1 (stereo not given),0.4,0.3,-5.4,-2.0
COc1ccc(Br)c(C(=O)/C(C#N)=C/c2ccc(N(C)C)cc2)c1,-0.2,7.6,-2.7,24.1
Cn1c(CC2Sc3ccccc3NC2=O)nnc1SCC(=O)Nc1cccc(C(F)(F)F)c1 (stereo not given),0.2,5.9,16.7,93.1*
COc1ccc2c(c1)CCCN2Cc1c[nH]c2ccccc12,0.2,17.3,101.1*,-12.5
Cn1c(=O)c2c(NCc3ccccc3)cc(=O)n(C)c2n(C)c1=O,8.5*,-0.5,-48.1,3.8
CNC(=O)n1nc(C)c(Cc2csc3ccc(Cl)cc23)c1C,-0.2,47.8*,-12.0,0.2
N#CSCc1ccc(C#N)cc1,-0.1,7.4,10.2,-6.9
O=C(O)/C=C/C(=O)Nc1cccc(C(=O)O)c1,0.4,1.4,0.7,-2.6
CS(=O)(=O)Cc1noc(-c2cc(C(F)(F)F)cc(C(F)(F)F)c2)n1,-0.4,2.5,21.9,-5.1
COC(=O)c1ccc(S(=O)(=O)Nc2ccc(N3CCOCC3)cc2)n1C,0.1,1.2,90.6*,39.6
CSc1nnc(SCC(=O)N2CCC(C(F)(F)F)CC2)s1,2.7*,-3.9,-36.0,3.3
N#C/C(=C\c1ccc(-c2cc(C(F)(F)F)cc(C(F)(F)F)c2)o1)C(=O)O,-0.6,-1.3,10.4,0.6
CC1N=C(c2ccc(Cl)cc2)NO1 (stereo not given),-0.6,6.5,10.2,-4.9
N#C/C(=C\c1ccc(O)cc1)c1ccc([N+](=O)[O-])cc1,0.7,3.8,0.0,100.6*
SMILES,NOTCH agonist,PME-1 Maybridge,Nox1 inh,Luminol counter
O=[N+]([O-])c1cc(Cl)c(-n2cccc2)cc1N1CCCCC1,-0.3,0.6,-72.7,2.9
O=C(CSc1nnc(SCC(=O)c2cccc([N+](=O)[O-])c2)s1)c1cccc([N+](=O)[O-])c1,-0.1,4.0,17.6,92.2*
O=C(Oc1ccccc1N1CCOCC1)c1cccnc1Oc1ccccc1,1.3,0.3,79.2*,7.3
O=C(NNC(=O)c1cccc(C(F)(F)F)c1)c1ccncc1,-0.5,4.5,-34.6,3.3
CN(C)c1ccc(/C=C(\C#N)c2ccc([N+](=O)[O-])cc2)cc1[N+](=O)[O-],0.1,-1.3,-13.9,17.3
O=C(NNc1cccc(Cl)c1)c1cccnc1Oc1ccccc1,-0.2,-0.2,40.5,100.3*
Cc1ccc2c(c1)CCCN2C(=O)c1sc2ccccc2c1Cl,-0.2,5.2,-39.3,3.4
CCOC(=O)C1=C(Nc2ccc(OC(C)=O)cc2)C(=O)N(C(C)(C)C)C1,-0.2,-2.1,83.5*,3.5
N#C/C(=C\c1ccc(-c2ccc(Cl)cc2[N+](=O)[O-])o1)C(=O)O,-0.4,2.1,-16.5,2.5
O=S(=O)(Cc1ccc(F)cc1)Cc1noc(-c2ccc(F)cc2Cl)n1,2.3*,1.2,-21.1,-1.8
Cc1noc(-c2ccccc2)c1NC(=O)Nc1cc(C2CC2)nn1C,-0.9,1.3,-5.3,2.5
CC(=O)c1cc([N+](=O)[O-])c(SCc2ccc(Cl)cc2)s1,-0.5,31.9*,6.4,-5.0
CC[n+]1c(C)csc1Nc1ccc(N2CC(C)OC(C)C2)cc1 (stereo not given),0.2,3.2,104.6*,11.9
N#C/C(=N\OC(=O)c1ccc(C(F)(F)F)cc1)S(=O)(=O)c1cccs1,-0.3,1.5,14.7,-5.1
CCOC(=O)C(CC(=O)c1ccc(Cl)cc1)C(C)=O (stereo not given),-0.6,3.3,4.6,6.3
CNc1ccc(Cl)cc1C(=O)NC1CC(C)CC(C)(C)C1 (stereo not given),2.6*,1.1,-7.9,-1.1
COc1cc(/C=N\n2c(C)n[nH]c2=S)cc(OC)c1OC,0.4,6.3,53.0,100.9*
CN1c2ccccc2C(O)=C(C(=O)Nc2ccc(OC(F)(F)F)cc2)S1(=O)=O,0.2,-14.2,13.7,-2.8
OC(CSc1nc2cccnc2s1)C(F)(F)F (stereo not given),0.1,2.4,-11.6,-5.1
